Reference: PubChem BioAssay (NCATS)
Values without a mark were called inactive. Inconclusive results are not listed. Calls of active or inactive are those of the source. Unless noted, calls come from the whole dose curve; as a rule, active = well fitted curve in either direction with a large enough effect (not every such curve was filed as active); inconclusive = small, poorly fitted or top-dose-only effect, or another doubt; inactive = flat fitted curve, though single readings scatter.

Assays:
[1] = biological target: Lysosomal acid glucosylceramidase (Homo sapiens) (UniProt P04062); test: Glucocerebrosidase-p2 (AID 348; in the data active = potency below about 10 µM; note: potency is the fitted concentration of half-maximal effect); settings: purified GBA, blue fluorogenic substrate, 40 min
Method in brief: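 Normal human glucocerebrosidase (0.2 nM) with blue fluorogenic substrate (80 uM final) in citrate/phosphate pH 5.9 with 10mM sodium taurocholate, 0.01% tween-20; 40 min RT, NaOH/glycine stop; fluorescence Ex 365/Em 440; AC50 from a titration from 0.6 nM upwards.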

[2] = AP1 Signaling Pathway (AID 357); settings: ME-180 AP-1-bla reporter, EGF-induced, beta-lactamase ratio, 5 h; at 7.69 µM (top of the series) unless noted;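 note: ME-180 reporter cells stimulated with EGF at its EC50 level; % is set by controls: 0 for no effect and ±100 for the full control effect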
Method in brief: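 AP-1-bla ME-180 cells, Opti-MEM + 0.5% dialyzed FBS, plated overnight 37 °C. Cpd titration + EC50 EGF, 5 h 37 °C. CCF4 2.5 h RT; ex 405, em 460/530 ratio → %activity, AC50.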

[3] = biological target: Cytochrome P450 1A2 (Homo sapiens) (UniProt P05177); test: p450-cyp1a2 (AID 410; calls by dose curve; note: potency is the fitted concentration of half-maximal effect;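 for activity change, negative = inhibition: -100% = full effect of reference inhibitor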); settings: recombinant CYP1A2, luciferin-ME demethylation, luminescence; series mostly up to 11.4 µM
Method in brief: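 Read-out is luminescence from luciferin produced by CYP1A2 demethylation of Luciferin-ME (100uM, at Km). Detection reagent stopped the 60 min NADPH-dependent reaction; signals were normalized to 57 uM furafylline.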

[4] = NFAT Signaling Pathway (AID 444); settings: Jurkat NFAT-bla M1, carbachol, beta-lactamase ratio, 5 h; at 7.69 µM (top of the series) unless noted;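 note: carbachol stimulus at about its EC50 of 1 µM final; % is set by controls: 0 for no effect and ±100 for the full control effect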
Method in brief: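 Jurkat cells carrying an NFAT-driven β-lactamase reporter and co-transfected muscarinic M1 receptor were treated with compound plus carbachol (1 uM final, an EC50 level) for 5 h at 37 °C. CCF4 loading followed for 1 h at RT; 460/530 nm ratio gave %activity.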

[5] = Stat Signaling Pathway (AID 446); settings: ME-180 (cervical carcinoma) SIE beta-lactamase reporter, IL-6 stimulated, 5 h; at 7.69 µM (top of the series) unless noted;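 note: ME-180 cervical cancer cells given 40 pM IL-6 alongside compound; SIE-controlled beta-lactamase reporter measured as 460/530 nm FRET emission ratio; % is set by controls: 0 for no effect and ±100 for the full control effect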
Method in brief: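 Emission at 460 and 530 nm (excitation 405 nm) reports SIE-controlled beta-lactamase in ME-180 cells. Cells received compound with 40 pM IL-6 for 5 hrs at 37 C; data scaled between 300 pM IL-6 and 125 nM JAK-inhibitor controls.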

[6] = biological target: Glucocorticoid receptor (Homo sapiens) (UniProt P04150); test: GR-GFP Redistribution (AID 450;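 active = compounds whose dose series gives a full or clear partial fitted curve of increased nuclear translocation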; note: potency is the fitted concentration of half-maximal effect); settings: U2OS GR-GFP nuclear translocation, laser cytometry, 2 h
[7] = biological target: Glucocorticoid receptor (Homo sapiens) (UniProt P04150); test: GR-EFC Redistribution (AID 451; calls by dose curve; note: potency is the fitted concentration of half-maximal effect); settings: CHO-K1 GR-EFC translocation, beta-gal luminescence, 2 h
Method in brief: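 CHO-K1 cells stably expressing nuclear-localized β-gal enzyme acceptor and GR fused C-terminally to the enzyme donor fragment; ligand-driven nuclear translocation restores β-gal by complementation. Compounds titrated up to 46 uM final, 2 h at 37 °C; luminescence read.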

[8] = biological target: Mitogen-activated protein kinase 10 (Mus musculus) (UniProt Q61831); test: JNK3 AlphaScreen Assay (AID 530); settings: JNK3 lysate, c-Jun phosphorylation; series mostly up to 11.4 µM;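 note: kinase came from lysate of stimulated human HepG2 cells; signal reports phosphorylation of biotinylated GST-cJun 1-79 at Ser73 with 10 µM ATP; % is set by controls: 0 for no effect and ±100 for the full control effect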
Method in brief: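 Biotinylated GST-cJun(1-79) served as substrate for JNK3 in HepG2 lysates stimulated with IL-1beta and TNF-alpha. ATP was 10 uM final, pH 7.6. Ser73 phosphorylation was quantified by AlphaScreen (680 nm excitation).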

[9] = biological target: 3',5'-cyclic-AMP phosphodiesterase 4B (Homo sapiens) (UniProt Q07343); test: qHTS Assay for Inhibitors of PDE-IV (AID 607; active = well fitted activation curve with a large enough effect in the main read-out, with a control signal flat, not every such curve was filed as active; note: % of control where 0% means no effect); settings: HEK293 ACTOne CNG channel cells, membrane potential fluorescence; series mostly up to 22.9 µM
Method in brief: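 The readout is membrane depolarisation from a cAMP-sensing CNG channel, detected with a potential dye at ex 535/em 590. Cells were HEK293-derived (endogenous PDE-IV) at 1000 cells/well, titrated up to 22.9 uM final.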

[10] = biological target: Cytochrome P450 2D6 (Homo sapiens) (UniProt P10635); test: qHTS Assay for Inhibitors and Substrates of Cytochrome P450 2D6 (AID 891; active = well fitted curve in the direction sought with a large enough effect; an effect the other way counts as inactive or inconclusive; note: nearly all actives have a fitted effect of over 60% in size; note: potency is the fitted concentration of half-maximal effect); settings: recombinant CYP2D6, luciferin-ME EGE luminescence; series mostly up to 11.4 µM
Method in brief: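 Luminescent read-out of luciferin formed by 5 nM human CYP2D6 demethylating 30 uM Luciferin-ME EGE (Km level) over 60 min at room temperature after NADPH regeneration addition. Data normalized to full inhibition by 1.43 uM quinidine.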

[11] = biological target: Cytochrome P450 3A4 (Homo sapiens) (UniProt P08684); test: qHTS Assay for Activators of Cytochrome P450 3A4 (AID 885; active = well fitted curve in the direction sought with a large enough effect; an effect the other way counts as inactive or inconclusive; note: nearly all actives have a fitted effect of over 65% in size); settings: recombinant CYP3A4, Luciferin-PPXE luminescence, 60 min; series mostly up to 11.4 µM
Method in brief: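 Activators are scored by enhanced luminescence from CYP3A4 conversion of luciferin-PPXE (25uM, equal to KM) to luciferin, after 60 min at RT with an NADPH-regenerating system.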

[12] = biological target: Cytochrome P450 2C19 (Homo sapiens) (UniProt P33261); test: qHTS Assay for Inhibitors and Substrates of Cytochrome P450 2C19 (AID 899; active = well fitted curve in the direction sought with a large enough effect; an effect the other way counts as inactive or inconclusive; note: nearly all actives have a fitted effect of over 60% in size; note: potency is the fitted concentration of half-maximal effect); settings: recombinant CYP2C19, luciferin-H EGE luminescence; series mostly up to 11.4 µM
Method in brief: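 NADPH-dependent conversion of Luciferin-H EGE (10uM, at KM) by 5nM enzyme in 50mM KPO4, 60 min at 37C following 10 min compound preincubation. Stopped with luciferin detection buffer; luminescence read after 20 min.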

Chain of 3',5'-cyclic-AMP phosphodiesterase 4B (Homo sapiens) (Q07343 whole entry, looked up): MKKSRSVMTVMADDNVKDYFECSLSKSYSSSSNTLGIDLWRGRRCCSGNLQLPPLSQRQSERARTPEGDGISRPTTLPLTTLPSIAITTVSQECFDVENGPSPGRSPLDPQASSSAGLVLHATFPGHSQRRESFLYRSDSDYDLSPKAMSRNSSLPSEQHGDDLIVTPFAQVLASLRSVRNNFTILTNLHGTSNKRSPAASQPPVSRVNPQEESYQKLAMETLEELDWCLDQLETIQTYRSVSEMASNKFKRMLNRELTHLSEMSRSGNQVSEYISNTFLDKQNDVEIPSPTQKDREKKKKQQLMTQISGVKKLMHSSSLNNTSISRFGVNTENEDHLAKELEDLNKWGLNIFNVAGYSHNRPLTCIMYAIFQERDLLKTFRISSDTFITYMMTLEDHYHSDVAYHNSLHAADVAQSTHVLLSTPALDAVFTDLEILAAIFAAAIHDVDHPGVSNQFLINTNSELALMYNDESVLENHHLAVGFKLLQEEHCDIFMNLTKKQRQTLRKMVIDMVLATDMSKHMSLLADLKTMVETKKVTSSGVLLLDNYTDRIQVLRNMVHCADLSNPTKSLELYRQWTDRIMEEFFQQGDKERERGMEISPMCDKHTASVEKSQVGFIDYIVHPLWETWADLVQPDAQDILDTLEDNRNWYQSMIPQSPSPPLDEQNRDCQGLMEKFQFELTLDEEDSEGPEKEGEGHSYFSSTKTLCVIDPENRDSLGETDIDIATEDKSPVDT
Chain of Lysosomal acid glucosylceramidase (Homo sapiens) (P04062 whole entry, looked up): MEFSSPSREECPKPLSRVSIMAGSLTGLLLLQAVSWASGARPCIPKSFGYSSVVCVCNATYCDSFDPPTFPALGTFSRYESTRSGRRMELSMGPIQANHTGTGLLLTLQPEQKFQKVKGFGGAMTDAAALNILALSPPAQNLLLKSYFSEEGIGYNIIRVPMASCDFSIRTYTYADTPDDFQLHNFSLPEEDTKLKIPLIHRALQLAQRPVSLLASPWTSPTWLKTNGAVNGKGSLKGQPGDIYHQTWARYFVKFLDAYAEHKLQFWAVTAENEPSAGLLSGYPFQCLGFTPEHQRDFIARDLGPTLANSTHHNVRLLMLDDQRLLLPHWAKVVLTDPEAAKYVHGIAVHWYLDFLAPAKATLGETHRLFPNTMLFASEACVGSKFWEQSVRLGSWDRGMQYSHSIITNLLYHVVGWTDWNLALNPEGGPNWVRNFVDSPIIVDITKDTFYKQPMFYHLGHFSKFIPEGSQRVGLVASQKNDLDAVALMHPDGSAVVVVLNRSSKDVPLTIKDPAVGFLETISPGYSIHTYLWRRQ
Chain of Glucocorticoid receptor (Homo sapiens) (P04150 whole entry, looked up, the tested form may be a part): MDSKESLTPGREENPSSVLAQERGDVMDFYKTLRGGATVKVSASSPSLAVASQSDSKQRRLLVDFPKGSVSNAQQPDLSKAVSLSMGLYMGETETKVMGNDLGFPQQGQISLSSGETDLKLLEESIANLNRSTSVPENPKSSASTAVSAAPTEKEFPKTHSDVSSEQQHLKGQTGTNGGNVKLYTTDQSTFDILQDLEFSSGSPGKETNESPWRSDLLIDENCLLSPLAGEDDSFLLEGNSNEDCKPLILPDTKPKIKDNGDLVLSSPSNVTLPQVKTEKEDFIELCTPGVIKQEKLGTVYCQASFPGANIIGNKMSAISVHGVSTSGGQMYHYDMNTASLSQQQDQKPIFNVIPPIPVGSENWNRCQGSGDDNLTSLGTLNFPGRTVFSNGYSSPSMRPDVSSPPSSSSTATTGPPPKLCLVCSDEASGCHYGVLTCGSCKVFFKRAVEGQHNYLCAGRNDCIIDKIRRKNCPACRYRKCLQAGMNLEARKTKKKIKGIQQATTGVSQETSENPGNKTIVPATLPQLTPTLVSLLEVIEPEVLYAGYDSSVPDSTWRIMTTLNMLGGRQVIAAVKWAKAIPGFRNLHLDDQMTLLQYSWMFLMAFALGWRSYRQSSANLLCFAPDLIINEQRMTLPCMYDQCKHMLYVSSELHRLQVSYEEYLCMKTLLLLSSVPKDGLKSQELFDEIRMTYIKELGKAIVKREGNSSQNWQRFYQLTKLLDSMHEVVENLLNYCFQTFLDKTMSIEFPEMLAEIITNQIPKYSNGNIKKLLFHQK
Chain of Cytochrome P450 2C19 (Homo sapiens) (P33261 whole entry, looked up): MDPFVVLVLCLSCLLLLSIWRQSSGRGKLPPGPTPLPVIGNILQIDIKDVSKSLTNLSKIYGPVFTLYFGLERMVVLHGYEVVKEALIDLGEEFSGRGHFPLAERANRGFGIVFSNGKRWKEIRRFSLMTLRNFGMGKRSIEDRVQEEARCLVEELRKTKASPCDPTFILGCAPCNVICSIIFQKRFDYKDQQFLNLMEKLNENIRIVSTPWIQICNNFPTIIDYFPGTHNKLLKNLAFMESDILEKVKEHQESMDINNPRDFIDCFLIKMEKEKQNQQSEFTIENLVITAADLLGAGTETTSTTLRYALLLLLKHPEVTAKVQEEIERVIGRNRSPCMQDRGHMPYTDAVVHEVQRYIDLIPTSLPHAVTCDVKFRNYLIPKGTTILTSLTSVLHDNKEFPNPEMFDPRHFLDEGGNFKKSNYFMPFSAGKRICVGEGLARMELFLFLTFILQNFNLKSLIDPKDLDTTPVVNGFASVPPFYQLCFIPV
Chain of Cytochrome P450 1A2 (Homo sapiens) (P05177 whole entry, looked up): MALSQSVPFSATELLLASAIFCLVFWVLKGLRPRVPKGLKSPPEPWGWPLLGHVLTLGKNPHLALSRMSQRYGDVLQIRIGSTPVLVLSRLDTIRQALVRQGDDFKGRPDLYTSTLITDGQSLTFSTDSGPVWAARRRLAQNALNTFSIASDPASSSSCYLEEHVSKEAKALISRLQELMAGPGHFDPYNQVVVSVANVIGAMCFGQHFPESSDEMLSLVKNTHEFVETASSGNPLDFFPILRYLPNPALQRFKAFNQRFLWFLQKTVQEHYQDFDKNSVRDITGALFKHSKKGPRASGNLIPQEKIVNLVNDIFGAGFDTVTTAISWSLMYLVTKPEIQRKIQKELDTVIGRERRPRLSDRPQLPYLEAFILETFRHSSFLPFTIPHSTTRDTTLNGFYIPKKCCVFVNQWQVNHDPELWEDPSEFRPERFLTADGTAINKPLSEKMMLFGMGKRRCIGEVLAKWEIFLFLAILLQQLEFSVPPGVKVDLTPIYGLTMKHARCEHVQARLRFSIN
Chain of Cytochrome P450 2D6 (Homo sapiens) (P10635 whole entry, looked up): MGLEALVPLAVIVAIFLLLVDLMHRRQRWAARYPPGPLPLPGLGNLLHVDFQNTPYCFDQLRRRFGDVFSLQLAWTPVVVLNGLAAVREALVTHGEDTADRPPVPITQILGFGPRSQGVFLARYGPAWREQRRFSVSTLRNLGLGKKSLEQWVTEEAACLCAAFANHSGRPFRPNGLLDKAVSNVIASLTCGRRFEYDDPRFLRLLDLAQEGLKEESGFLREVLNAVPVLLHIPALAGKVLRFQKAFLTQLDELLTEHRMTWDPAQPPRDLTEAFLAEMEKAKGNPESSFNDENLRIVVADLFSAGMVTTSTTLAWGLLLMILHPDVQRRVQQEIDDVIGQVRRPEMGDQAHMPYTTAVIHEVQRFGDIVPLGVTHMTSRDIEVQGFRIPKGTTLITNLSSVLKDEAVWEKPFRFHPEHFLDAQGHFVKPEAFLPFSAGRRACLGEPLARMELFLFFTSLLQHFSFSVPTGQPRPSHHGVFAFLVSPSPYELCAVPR
Chain of Cytochrome P450 3A4 (Homo sapiens) (P08684 whole entry, looked up): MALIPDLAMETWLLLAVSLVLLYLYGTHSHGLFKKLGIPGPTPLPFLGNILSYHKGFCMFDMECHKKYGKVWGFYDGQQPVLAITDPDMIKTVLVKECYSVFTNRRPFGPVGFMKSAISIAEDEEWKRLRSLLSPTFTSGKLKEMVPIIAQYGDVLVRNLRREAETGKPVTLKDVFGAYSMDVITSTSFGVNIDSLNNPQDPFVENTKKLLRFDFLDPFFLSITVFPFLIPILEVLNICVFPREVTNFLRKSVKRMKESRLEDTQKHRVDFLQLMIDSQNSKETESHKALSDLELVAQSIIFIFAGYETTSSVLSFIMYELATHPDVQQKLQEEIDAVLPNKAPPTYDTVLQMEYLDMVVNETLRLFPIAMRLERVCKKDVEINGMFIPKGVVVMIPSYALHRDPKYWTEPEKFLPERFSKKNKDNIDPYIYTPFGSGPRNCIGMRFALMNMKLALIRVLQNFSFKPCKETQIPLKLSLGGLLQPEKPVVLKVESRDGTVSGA

Structure (SMILES) | Potency [1] [µM] | activity change, negative = inhibition [2] [%] | Potency [3] | activity change, negative = inhibition [4] [%] | activity, negative = inhibition [5] [%] | Potency [6] [µM] | Potency [7] [µM] | Potency [8] | Potency [9] | Potency [10] | Potency [11] | Potency [12] | activity change, negative = inhibition [3]
O=C(O)NCC1CCCCC1 (tested in a mixture with another compound) | > 11.4 | 23.3 | inactive | 22.8 | -1.59 | > 46 | > 9.22 | inactive | inactive | 3.98 µM (active) |  |  | 
c1ccc2sc(SCCSc3nc4ccccc4s3)nc2c1 | > 11.4 | 8.08 | 0.794 µM (active) | -22.4 | 2.32 | > 46 | > 9.22 | inactive | inactive | inactive |  |  | 
Nc1nc(SCc2ccccc2)c2ncn(Cc3ccccc3)c2n1 | > 11.4 | -24.3 | 0.251 µM (active) | 9.29 | -3.2 | > 46 | > 9.22 | inactive | inactive |  | inactive | 2.51 µM (active) | 
O=C(O)c1cc2ccccc2c(S(=O)(=O)O)c1O | > 11.4 | 2.94 | inactive | 7.56 | 3.56 | > 46 | > 9.22 | inactive | inactive | inactive |  |  | 
CCOC(=S)SCC(=O)O | > 11.4 | 3.32 | inactive | 9.65 | 16.6 | > 46 | > 9.22 | inactive | inactive | inactive |  |  | 
CN(C)CCNc1nc2c(c(=O)n(C)c(=O)n2C)n1C | > 11.4 | -7.15 | inactive | 4.81 | 9.47 | > 46 | > 9.22 | inactive | inactive | inactive |  |  | 
N=C(N)SCc1ccc(Cl)cc1Cl (tested in a mixture with another compound) | > 11.4 | 23.5 | 3.98 µM (active) | -21.9 | -9.66 | > 46 | > 9.22 | inactive | inactive | 3.16 µM (active) |  |  | 
CC(C)CNC(=O)O | > 11.4 | 8.49 | inactive | 0.858 | 3.89 | > 46 | > 9.22 | inactive | inactive | inactive |  | inactive | 
Nc1nc(Cl)cc(NCCO)n1 | > 11.4 | -4.13 | inactive | 10.4 | 4.67 | > 46 | > 9.22 | inactive | inactive | inactive |  | inactive | 
CC[C@H](C(=O)c1cccs1)C(O)(C(F)(F)F)C(F)(F)F | > 11.4 | -7.57 |  | 20.8 | -6.19 | > 46 | > 9.22 | inactive | inactive | 3.16 µM (active) |  |  | -17.5% [at 2.29 µM]
Nc1ccc(S(=O)(=O)NCc2nccs2)cc1 | > 11.4 | -6.48 |  | 7.98 | -1.21 | > 46 | > 9.22 | inactive | inactive |  |  | 0.0794 µM (active) | -10.5% [at 2.29 µM]
S=C(Nc1ccc2cn[nH]c2c1)Nc1ccc2cn[nH]c2c1 | > 11.4 | -15 | 0.126 µM (active) | 19.4 | 1.71 | > 46 | > 9.22 | inactive | inactive | 2 µM (active) |  |  | 
CC[C@@H]1CC(=O)N(SC[C@H](N)C(=O)O)C1=O | > 11.4 | 1.56 | inactive | 12.4 | 1.84 | > 46 | > 9.22 | inactive | inactive |  |  | inactive | 
Cn1c(=O)c2c(nc(N/N=C\c3ccccc3C(=O)O)n2C)n(C)c1=O | > 11.4 | -10.8 | inactive | 5.57 | 3.2 | > 46 | > 9.22 | inactive | inactive |  |  | inactive | 
CC(=O)OC(C)(C)N=Nc1ccc(Br)cc1 | > 11.4 | -5.95 | 3.16 µM (active) | 14.8 | 2.84 | > 46 | > 9.22 | inactive | inactive |  |  | 1.26 µM (active) | 
CC[C@@]1([N+](=O)[O-])C[C@H]2C=C[C@@H]1C2 | > 11.4 | 9.4 |  | 4.68 | 3.53 | > 46 | > 9.22 | inactive | inactive | inactive |  | inactive | -12.9% [at 2.29 µM]
O=C(O)CSSCC(=O)O | > 11.4 | 5.08 | inactive | 15.8 | 17.7 | > 46 | > 9.22 | inactive | inactive | inactive |  | inactive | 
O=[N+]([O-])c1cc(Cc2cc([N+](=O)[O-])c3cccnc3c2O)c(O)c2ncccc12 | > 11.4 | 18.2 |  | -16.4 | -1.87 | > 46 | > 9.22 | inactive | inactive |  |  | 2.51 µM (active) | -31.1% [at 2.29 µM]
O=C(C[C@@H](c1ccccc1)N1CCCCC1)c1ccccc1 | > 11.4 | 2.69 | 1.26 µM (active) | 5.6 | -14.9 | > 46 | > 9.22 | inactive | inactive |  |  | 2.51 µM (active) | 
Cn1c(=O)c2[nH]c(CCCCc3nc4ccccc4[nH]3)nc2n(C)c1=O | > 11.4 | -12.7 | inactive | 25 | 5.57 | > 46 | > 9.22 | inactive | inactive | inactive |  | inactive | 
Cc1ccc(N(Cc2ccccc2)Cc2ccccc2)cc1 | > 11.4 | 4.21 |  | -17.4 | 3.16 | > 46 | > 9.22 | inactive | inactive |  |  | 2 µM (active) | -24.2% [at 2.29 µM]
Clc1ccc(-c2noc(CN3CCCCC3)n2)cc1 | > 11.4 | 1.13 | 0.631 µM (active) | 2.07 | -0.202 | > 46 | > 9.22 | inactive | inactive |  |  | 1.58 µM (active) | 
Cc1ccc(S(=O)(=O)N2CCC(C(=O)O)(c3ccccc3)CC2)cc1 | > 11.4 | 0.56 | inactive | 2.33 | -9.97 | > 46 | > 9.22 | inactive | inactive |  |  | inactive | 
N#CC(C#N)=CNCCN1CCN(C=C(C#N)C#N)CC1 | > 11.4 | 2.96 |  | 2.39 | 3.44 | > 46 | > 9.22 | inactive | inactive |  |  | inactive | -15.5% [at 2.29 µM]
CC1=NCC[N@@+]1(CCc1ccccc1)Cc1ccccc1 | > 11.4 | -5.92 | inactive | -20.4 | 11.6 | > 46 | > 9.22 | inactive | inactive | 0.0501 µM (active) |  |  | 
CN(C)Cc1ccc(C(C)(C)C)cc1-c1cc(C(C)(C)C)ccc1CN(C)C | > 11.4 | -1.36 | 3.98 µM (active) | 6.36 | -4.38 | > 46 | > 9.22 | inactive | inactive |  |  | inactive | 
Cn1c(=O)c2[nH]c(CCCCC(=O)O)nc2n(C)c1=O | > 11.4 | 1.28 | 0.794 µM (active) | 6.73 | 1.27 | > 46 | > 9.22 | inactive | inactive |  |  | inactive | 
Clc1nc(NCCc2ccccc2)c2ncn(-c3ccccc3)c2n1 | > 11.4 | -9.15 | 0.501 µM (active) | -0.663 | -22.9 | > 46 | > 9.22 | inactive | inactive |  |  | 0.501 µM (active) | 
N#C[C@@H](N=Nc1ccccc1C(=O)O)C(N)=O | > 11.4 | 9.26 | inactive | -8.71 | -29.4 | > 46 | > 9.22 | inactive | inactive |  |  | inactive | 
